These results are taken from PubChem BioAssay.

Experiment [1] is described as follows: A549 cell viability effects, profiling panel, calcein-AM fluorescence, 48 h, basal (AID 1162). The note with it: higher = more signal.
Experiment [2] in a line: adipocyte viability effects, profiling panel, cell-based, 3T3-L1 adipocytes, calcein-AM fluorescence, 48 h, basal (AID 1163). The note with it: 3T3-L1 adipocytes viability, higher = more signal.
Experiment [3] can be described thus: HepG2 cell viability effects, profiling panel, calcein-AM fluorescence, 48 h, basal (AID 1164). The note with it: higher = more signal.
Experiment [4] is described as follows: MM1S cell viability effects, profiling panel, calcein-AM fluorescence, 48 h, basal (AID 1165).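 Also: viability of MM1S multiple myeloma cells under basal unstimulated conditions.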 As to conditions: higher = more signal.
Experiment [5] is described as follows: basal RPMI8226 viability, no added stimulus, profiling panel, cell-based, calcein-AM fluorescence, 48 h, PK04 Diversity Set (AID 1166).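 Also: cells grown under basal conditions without added stimulus.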 The note with it: RPMI8226 myeloma viability, higher = more signal.
Experiment [6] is described as follows: basal HepG2 mitochondrial membrane potential changes, profiling panel, cell-based, JC-1 fluorescence, 24 h, 100 nL compound (AID 1167). As to conditions: higher = more signal.
The nature of experiment [7]: basal 3T3-L1 adipocyte mitochondrial potential changes, profiling panel, cell-based, JC-1 fluorescence, 3T3-L1 adipocytes, 24 h, 100 nL compound (AID 1168). The note with it: JC-1 mitochondrial fluorescence, higher = more signal, called active from +8 up or from −8 down.
Experiment [8] in a line: basal RPMI8226 mitochondrial membrane potential changes, profiling panel, cell-based, JC-1 fluorescence, 24 h, 100 nL compound (AID 1169). The note with it: RPMI8226 myeloma, JC-1 mitochondrial potential fluorescence, higher = more signal.
Experiment [9] can be described thus: basal MM1S mitochondrial membrane potential changes, profiling panel, cell-based, JC-1 fluorescence, 24 h, 100 nL compound (AID 1170). As to conditions: higher = more signal.
Experiment [10] is described as follows: A549 lung cancer cell viability effects, profiling panel, resazurin fluorescence, 24 h, PK04 Diversity Set (AID 1171). As to conditions: higher = more signal, called active from +8 up or from −8 down.

Activity calls are given as the source filed them.
Also: test concentration not given here.

`COC(=O)C1=C(C)N(Cc2ccccc2)c2c(C(=O)OC)c(C(=O)OC)c(C(=O)OC)c(=O)n2[C@@H]1c1ccccc1`: the z-score in [1] was 0.943; in experiment [2] it was 0.338; in experiment [3], 0.244; in experiment [4] it was 0.24; in experiment [5], 0.327; in experiment [6], 1.12. Further, the z-score is 0.633 (inactive) in [7], -0.281 in experiment [8], -0.0899 in experiment [9] and 0.524 (inactive) in [10].

Regarding `C#CCNC(/C=C/c1ccccc1)CO` (stereo not given), the z-score in [1] is -0.165; in experiment [2], -0.239; in experiment [3], -0.624; in experiment [4], -0.295; in experiment [5], -0.987; in experiment [6], -1.02. Further, the z-score in [7] is 0.308 (inactive); in experiment [8], 0.38; in [9], -0.323; in experiment [10], 0.234 (inactive).

With `O=C1O[C@@H](c2ccccc2)[C@@H](c2ccccc2)N2[C@@H](c3ccc(OCCO)cc3)[C@]3(C(=O)Nc4ccc(C#CCCO)cc43)[C@@H](C(=O)N3CCN(c4ncccn4)CC3)[C@H]12`, the z-score in experiment [1] is 0.848; in experiment [2], 0.38; in experiment [3], -0.17; in experiment [4], 0.0057; in [5], 0.442; in experiment [6], 0.0349. Also, the z-score was 1.88 (inactive) in [7], -0.623 in experiment [8], 0.173 in experiment [9] and 0.293 (inactive) in [10].

Take `CCCN1C(=O)[C@@]2(CCS(=O)(=O)c3ccccc3)N=C(c3ccc(OCCCO)cc3)O[C@H]2c2ccccc21`: the z-score in [1] is -1.3; in experiment [2] it was 2.41; in experiment [3], -0.64; in experiment [4], -0.454; in experiment [5], -3.68; in experiment [6], 0.241. For the same compound, the z-score in experiment [7] was 0.535 (inactive); in experiment [8] it was -1.31; in experiment [9], -0.148; in [10] it was -1.33 (inactive).

With `COC(=O)C1=CC(c2ccc(CO)cc2)=CC(C2CC2)N(Cc2sc3ccccc3c2Cl)C=C1C(=O)OC` (stereo not given), the z-score is -0.905 in [1]; 1.77 in experiment [2]; -0.651 in [3]; -2.62 in [4]; -4.22 in experiment [5]; 1.72 in experiment [6]. Also, the z-score was 0.982 (inactive) in [7], -0.804 in experiment [8], -0.969 in experiment [9] and -1.3 (inactive) in [10].

Consider `Cc1ccc(S[C@]2(C(=O)NCCCN(C)C)CC(=O)N(C3CCCCC3)[C@@H]2c2ccc(CO)cc2I)cc1`, for which the z-score in [1] is -0.272; in experiment [2] it was 1.8; in [3], -4.31; in experiment [4], -3.25; in experiment [5], -3.08; in experiment [6], 1.8. The z-score in experiment [7] was 0.794 (inactive); in experiment [8], -0.644; in experiment [9], -1.84; in experiment [10], -0.835 (inactive).

Regarding `CC(C)[Si](OCCCNS(=O)(=O)c1ccc(Br)cc1)(C(C)C)C(C)C`, the z-score was 0.0609 in [1]; 0.279 in experiment [2]; -2.5 in experiment [3]; -3.23 in experiment [4]; -4.09 in [5]; -3.5 in experiment [6]. For the same compound, the z-score in [7] was 2.29 (inactive); in experiment [8] it was -0.218; in [9], 0.727; in experiment [10], -0.116 (inactive).

Consider `COC(=O)c1c(CC[C@@H](CO)NC(=O)N[C@H](Cn2cc(-c3cncn3C)nn2)C(C)C)oc(C(C)=O)c1C(=O)OC`, for which the z-score in experiment [1] is 0.128; in experiment [2] it was 1.93; in experiment [3], -0.102; in experiment [4], 0.191; in experiment [5], -0.344; in experiment [6], 0.57. Also, the z-score was 1.43 (inactive) in experiment [7], -0.444 in experiment [8], -0.289 in [9] and -0.169 (inactive) in experiment [10].

Consider `C=CCC1=C[C@H]2[C@H]([C@@H]3C=C[C@]2(CC=C)C(=O)[C@]32CO2)[C@@]2(CO2)C1=O`, for which the z-score was -0.135 in experiment [1]; 0.916 in experiment [2]; -0.732 in experiment [3]; -3.16 in experiment [4]; -2.93 in experiment [5]; 0.896 in experiment [6]. For the same compound, the z-score in experiment [7] was 1.54 (inactive); in [8], -0.201; in experiment [9] it was -2.08; in experiment [10], -1.33 (inactive).

As to `N#Cc1ccc(NN2C(C(O)c3ccc(I)cc3)C=CC3C(=O)N(c4ccccc4)C(=O)C32)cc1` (stereo not given), the z-score in experiment [1] was -0.668; in experiment [2] it was -0.392; in experiment [3], 0.0254; in experiment [4] it was -1.03; in [5], -0.251; in [6] it was -0.895. Also, the z-score in experiment [7] is 0.641 (inactive); in [8], -0.586; in experiment [9] it was -0.263; in experiment [10] it was -0.383 (inactive).

In the case of `CC(C)CN1C(=O)[C@@]2(Cc3ccccc31)c1ccccc1C(=O)N(C1CCCCC1)[C@H]2c1ccc(CO)cc1`, the z-score is 0.572 in experiment [1]; 1.86 in experiment [2]; 0.502 in experiment [3]; 0.845 in [4]; -0.0832 in [5]; -0.178 in experiment [6]. In addition, the z-score was 0.938 (inactive) in experiment [7], -0.6 in experiment [8], 0.00808 in experiment [9] and 0.148 (inactive) in [10].

With `CC/C=C/C(=O)N(C[C@@H]1CCCO1)[C@@H]1CC(C(=O)NCCO)=C[C@H](Oc2c(I)cc(CO)cc2OC)[C@H]1O`, the z-score is 1.65 in [1]; 0.407 in experiment [2]; 0.362 in [3]; 0.0808 in experiment [4]; 0.587 in experiment [5]; 2.48 in experiment [6]. Moreover, the z-score in [7] is 1.32 (inactive); in experiment [8] it was -0.0319; in experiment [9], 0.265; in experiment [10], 1.07 (inactive).

Turning to `CO[C@H]1O[C@H](CO)[C@@H](OC(=O)CCc2ccccc2)[C@@H]2OC(=O)[C@H](Cc3cccc(Br)c3)C/C=C/C[C@@H](Cc3cccc(Br)c3)C(=O)O[C@@H]12`, the z-score was 1.28 in experiment [1]; 1.22 in [2]; 2.26 in [3]; 1.15 in experiment [4]; 1.6 in experiment [5]; 1.01 in experiment [6]. The z-score is 1.6 (inactive) in experiment [7], -0.359 in [8], 1.18 in experiment [9] and 0.844 (inactive) in experiment [10].

Regarding `COc1ccc([Si](C)(C)[C@@H]2[C@@H](CC(=O)N(CCO)Cc3ccccc3)O[C@]3(C(=O)N(Cc4cccc(N5CCC5=O)c4)c4ccccc43)[C@H]2C)cc1`, the z-score is -1.45 in experiment [1]; 1.5 in experiment [2]; -2.2 in experiment [3]; -2.55 in experiment [4]; -4.06 in experiment [5]; 0.952 in [6]. The z-score in experiment [7] is -0.0485 (inactive); in experiment [8], -0.917; in experiment [9] it was -0.523; in experiment [10], -1.82 (inactive).

As for `COC(=O)c1ccc(C#CC(NP(=O)(c2ccccc2)c2ccccc2)c2ccccc2)cc1` (stereo not given), the z-score in [1] is -0.341; in [2], -0.0724; in experiment [3], 0.428; in [4], -3.15; in experiment [5], -3.5; in experiment [6], -0.798. In addition, the z-score is -0.174 (inactive) in [7], -0.352 in [8], -1.3 in experiment [9] and -0.491 (inactive) in [10].
